Tests used:
Experiment in all cases: log2 ratio of Biotin-Ahx-Ub-VS probe labelling (fragment/DMSO); higher = less target engagement (more negative = stronger competition), active = hit call of the paper (q ≤ 0.05, log2 ratio ≤ -1)
Conditions in all cases: compound concentration: 200 uM; treatment time: 3 h
[1] = biological target: T1, USP42 (UniProt Q9H9J4)
T1 sequence (whole entry): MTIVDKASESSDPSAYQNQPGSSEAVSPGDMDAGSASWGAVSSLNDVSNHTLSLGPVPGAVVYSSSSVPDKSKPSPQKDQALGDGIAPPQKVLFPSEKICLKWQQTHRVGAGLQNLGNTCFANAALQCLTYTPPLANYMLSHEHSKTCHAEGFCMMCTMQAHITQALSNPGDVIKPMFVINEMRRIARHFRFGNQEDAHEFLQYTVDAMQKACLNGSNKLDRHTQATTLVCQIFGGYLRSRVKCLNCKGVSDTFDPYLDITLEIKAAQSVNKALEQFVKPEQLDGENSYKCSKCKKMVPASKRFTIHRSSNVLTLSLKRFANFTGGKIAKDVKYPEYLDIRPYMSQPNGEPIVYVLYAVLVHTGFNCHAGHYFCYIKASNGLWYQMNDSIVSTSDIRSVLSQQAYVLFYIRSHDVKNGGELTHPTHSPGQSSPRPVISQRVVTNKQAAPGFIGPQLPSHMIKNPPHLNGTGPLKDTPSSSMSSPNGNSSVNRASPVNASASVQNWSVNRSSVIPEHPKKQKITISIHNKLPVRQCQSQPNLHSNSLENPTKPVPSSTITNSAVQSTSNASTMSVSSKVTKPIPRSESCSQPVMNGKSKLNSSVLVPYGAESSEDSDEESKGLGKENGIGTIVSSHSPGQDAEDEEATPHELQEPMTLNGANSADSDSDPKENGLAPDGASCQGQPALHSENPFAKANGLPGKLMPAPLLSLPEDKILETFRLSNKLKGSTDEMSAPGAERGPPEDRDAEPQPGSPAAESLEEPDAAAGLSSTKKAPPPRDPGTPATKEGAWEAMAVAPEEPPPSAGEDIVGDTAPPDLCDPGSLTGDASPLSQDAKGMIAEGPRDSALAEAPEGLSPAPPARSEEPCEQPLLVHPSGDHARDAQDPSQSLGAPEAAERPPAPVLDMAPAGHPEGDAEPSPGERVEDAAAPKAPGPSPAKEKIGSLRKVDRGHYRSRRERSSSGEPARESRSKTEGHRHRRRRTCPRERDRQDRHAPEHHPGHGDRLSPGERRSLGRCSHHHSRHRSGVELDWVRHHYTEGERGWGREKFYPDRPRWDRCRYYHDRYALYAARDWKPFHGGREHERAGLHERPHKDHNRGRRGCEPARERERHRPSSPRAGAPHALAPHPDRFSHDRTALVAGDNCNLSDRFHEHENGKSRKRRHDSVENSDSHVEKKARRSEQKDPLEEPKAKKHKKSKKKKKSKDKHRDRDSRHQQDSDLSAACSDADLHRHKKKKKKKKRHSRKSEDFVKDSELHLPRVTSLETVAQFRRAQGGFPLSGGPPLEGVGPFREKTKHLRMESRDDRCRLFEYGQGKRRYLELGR
Procedure, shortened: (§1)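 Average log2 ratios of fragment over vehicle were obtained by unpaired t-test from global-median-normalised Spectronaut label-free quantities. Proteins with ≥2 unique peptides were included. HEK293T lysate (495 µg per sample) was treated in triplicate with fragment at 200 µM or vehicle for 3 h, then with Biotin-Ahx-Ub-VS at 0.5 µM final for 1 h, and labelled DUBs were NeutrAvidin-enriched and run by diaPASEF LC-MS/MS.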

[2] = biological target: USP46 (UniProt P62068)
Procedure, shortened: as §1

[3] = biological target: T2, USP47 (UniProt Q96K76)
T2 sequence (whole entry): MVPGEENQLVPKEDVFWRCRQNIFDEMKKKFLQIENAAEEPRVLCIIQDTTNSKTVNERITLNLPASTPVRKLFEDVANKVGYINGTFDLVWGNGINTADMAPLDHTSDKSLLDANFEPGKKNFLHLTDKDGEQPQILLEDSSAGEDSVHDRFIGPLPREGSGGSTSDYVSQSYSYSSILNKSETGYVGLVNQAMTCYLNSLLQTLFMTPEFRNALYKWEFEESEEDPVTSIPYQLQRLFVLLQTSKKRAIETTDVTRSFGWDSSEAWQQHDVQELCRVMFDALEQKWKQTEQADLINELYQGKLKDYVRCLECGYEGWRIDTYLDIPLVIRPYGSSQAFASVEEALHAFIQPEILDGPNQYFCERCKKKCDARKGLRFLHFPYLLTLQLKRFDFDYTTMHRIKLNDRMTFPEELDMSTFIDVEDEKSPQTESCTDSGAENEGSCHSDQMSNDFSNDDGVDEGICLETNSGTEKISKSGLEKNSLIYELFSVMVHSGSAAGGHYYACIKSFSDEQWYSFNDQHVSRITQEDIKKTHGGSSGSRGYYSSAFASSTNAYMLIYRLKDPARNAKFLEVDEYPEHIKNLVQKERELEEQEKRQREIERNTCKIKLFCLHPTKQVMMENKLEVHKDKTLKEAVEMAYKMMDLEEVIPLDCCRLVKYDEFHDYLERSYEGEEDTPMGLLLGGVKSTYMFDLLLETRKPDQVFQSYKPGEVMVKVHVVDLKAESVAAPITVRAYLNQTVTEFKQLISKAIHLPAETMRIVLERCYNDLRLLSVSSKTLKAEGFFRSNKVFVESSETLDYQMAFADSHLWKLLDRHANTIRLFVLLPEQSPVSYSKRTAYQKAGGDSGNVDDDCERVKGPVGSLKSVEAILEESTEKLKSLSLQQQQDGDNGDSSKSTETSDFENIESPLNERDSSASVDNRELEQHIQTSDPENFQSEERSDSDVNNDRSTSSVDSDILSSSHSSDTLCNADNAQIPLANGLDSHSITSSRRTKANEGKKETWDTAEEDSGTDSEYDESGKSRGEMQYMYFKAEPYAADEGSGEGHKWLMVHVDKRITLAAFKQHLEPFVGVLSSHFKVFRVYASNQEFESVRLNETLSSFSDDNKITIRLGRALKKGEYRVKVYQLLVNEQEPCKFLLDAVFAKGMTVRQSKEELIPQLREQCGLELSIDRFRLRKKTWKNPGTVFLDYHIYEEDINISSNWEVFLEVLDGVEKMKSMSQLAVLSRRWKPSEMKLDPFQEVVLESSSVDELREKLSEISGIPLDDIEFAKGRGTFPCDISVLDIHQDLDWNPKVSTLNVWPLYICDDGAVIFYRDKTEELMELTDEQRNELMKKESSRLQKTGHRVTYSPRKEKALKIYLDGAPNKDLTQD
Procedure, shortened: as §1

[4] = biological target: T3, USP48 (UniProt Q86UV5)
T3 sequence (whole entry): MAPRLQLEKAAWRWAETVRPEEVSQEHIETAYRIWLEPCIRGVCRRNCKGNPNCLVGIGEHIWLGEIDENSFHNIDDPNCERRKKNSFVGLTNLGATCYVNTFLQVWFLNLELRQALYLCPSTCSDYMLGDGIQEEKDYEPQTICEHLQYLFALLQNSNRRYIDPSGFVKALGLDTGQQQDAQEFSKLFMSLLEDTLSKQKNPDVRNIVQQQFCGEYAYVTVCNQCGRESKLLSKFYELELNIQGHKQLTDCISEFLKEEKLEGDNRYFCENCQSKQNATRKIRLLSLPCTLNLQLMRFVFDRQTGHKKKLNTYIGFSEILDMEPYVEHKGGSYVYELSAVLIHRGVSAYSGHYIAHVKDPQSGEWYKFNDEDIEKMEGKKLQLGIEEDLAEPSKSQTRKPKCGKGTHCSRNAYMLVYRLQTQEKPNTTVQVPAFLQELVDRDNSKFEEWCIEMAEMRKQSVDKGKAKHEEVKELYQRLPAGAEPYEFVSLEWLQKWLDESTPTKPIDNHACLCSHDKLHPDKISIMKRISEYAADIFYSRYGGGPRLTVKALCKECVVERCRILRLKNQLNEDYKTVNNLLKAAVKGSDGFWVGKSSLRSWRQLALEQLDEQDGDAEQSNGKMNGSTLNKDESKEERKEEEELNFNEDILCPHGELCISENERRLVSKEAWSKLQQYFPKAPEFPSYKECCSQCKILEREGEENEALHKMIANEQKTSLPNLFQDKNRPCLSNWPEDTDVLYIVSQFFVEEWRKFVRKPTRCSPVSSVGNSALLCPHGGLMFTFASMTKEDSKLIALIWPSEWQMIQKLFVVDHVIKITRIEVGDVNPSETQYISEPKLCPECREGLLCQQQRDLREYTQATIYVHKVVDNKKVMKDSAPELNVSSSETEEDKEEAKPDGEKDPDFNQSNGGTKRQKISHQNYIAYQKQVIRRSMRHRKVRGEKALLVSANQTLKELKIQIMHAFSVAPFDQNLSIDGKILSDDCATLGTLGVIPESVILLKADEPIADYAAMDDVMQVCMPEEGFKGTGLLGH
Procedure, shortened: as §1

[5] = biological target: T4, USP5 (UniProt P45974)
T4 sequence (whole entry): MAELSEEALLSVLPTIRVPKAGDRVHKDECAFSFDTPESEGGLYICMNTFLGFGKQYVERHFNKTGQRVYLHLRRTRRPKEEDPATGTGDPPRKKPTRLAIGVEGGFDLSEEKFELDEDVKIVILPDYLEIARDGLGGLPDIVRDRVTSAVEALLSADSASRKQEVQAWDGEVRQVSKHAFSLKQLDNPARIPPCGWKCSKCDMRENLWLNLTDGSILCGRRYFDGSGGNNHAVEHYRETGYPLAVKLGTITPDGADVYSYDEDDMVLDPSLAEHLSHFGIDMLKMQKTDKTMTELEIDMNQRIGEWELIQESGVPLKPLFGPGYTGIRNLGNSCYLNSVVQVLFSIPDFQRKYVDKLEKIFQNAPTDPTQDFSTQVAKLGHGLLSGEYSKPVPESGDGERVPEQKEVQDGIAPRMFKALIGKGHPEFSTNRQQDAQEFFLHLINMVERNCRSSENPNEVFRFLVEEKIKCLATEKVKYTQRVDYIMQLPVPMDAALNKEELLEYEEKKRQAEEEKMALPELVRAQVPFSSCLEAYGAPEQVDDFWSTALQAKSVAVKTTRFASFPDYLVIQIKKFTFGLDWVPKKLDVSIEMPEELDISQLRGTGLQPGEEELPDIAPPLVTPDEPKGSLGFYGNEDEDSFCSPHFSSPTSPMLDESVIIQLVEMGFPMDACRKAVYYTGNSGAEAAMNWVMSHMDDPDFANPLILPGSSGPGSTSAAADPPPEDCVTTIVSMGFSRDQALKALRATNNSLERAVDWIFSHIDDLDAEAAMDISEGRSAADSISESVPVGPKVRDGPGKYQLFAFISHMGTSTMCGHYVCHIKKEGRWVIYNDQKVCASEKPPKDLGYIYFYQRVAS
Procedure, shortened: as §1

[6] = biological target: USP54 (UniProt Q70EL1)
Procedure, shortened: as §1

[7] = biological target: USP7 (UniProt Q93009)
Procedure, shortened: as §1

[8] = biological target: T5, USP8 (UniProt P40818)
T5 sequence (whole entry): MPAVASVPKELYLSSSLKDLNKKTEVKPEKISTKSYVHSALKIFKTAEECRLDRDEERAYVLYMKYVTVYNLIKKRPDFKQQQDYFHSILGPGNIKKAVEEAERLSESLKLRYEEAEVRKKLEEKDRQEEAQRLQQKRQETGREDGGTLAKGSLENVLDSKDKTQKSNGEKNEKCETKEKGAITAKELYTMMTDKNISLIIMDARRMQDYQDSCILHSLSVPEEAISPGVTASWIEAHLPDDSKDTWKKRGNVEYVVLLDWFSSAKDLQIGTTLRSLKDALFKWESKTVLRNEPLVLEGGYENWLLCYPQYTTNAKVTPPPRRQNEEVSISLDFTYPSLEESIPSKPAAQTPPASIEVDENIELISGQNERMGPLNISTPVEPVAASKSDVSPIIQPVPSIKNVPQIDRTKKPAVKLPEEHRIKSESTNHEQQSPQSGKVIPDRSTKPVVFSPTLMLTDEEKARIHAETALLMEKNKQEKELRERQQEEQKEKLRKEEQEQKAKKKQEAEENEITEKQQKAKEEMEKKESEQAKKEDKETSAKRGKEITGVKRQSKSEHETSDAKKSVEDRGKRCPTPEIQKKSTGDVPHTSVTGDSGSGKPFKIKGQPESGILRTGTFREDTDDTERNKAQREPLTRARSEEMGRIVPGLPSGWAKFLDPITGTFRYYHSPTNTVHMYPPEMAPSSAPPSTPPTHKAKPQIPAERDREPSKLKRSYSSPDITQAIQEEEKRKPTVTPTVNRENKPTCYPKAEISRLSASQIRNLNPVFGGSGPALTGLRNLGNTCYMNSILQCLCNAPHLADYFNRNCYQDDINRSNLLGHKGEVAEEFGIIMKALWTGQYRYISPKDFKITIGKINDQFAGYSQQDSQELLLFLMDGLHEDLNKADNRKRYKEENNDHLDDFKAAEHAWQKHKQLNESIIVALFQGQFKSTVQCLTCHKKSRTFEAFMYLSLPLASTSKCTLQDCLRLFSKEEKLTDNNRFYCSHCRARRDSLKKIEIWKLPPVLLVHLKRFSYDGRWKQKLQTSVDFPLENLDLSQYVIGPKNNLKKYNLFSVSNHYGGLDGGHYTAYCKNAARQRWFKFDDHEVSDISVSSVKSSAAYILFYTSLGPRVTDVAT
Procedure, shortened: as §1

[9] = biological target: USP9X (UniProt Q93008)
Procedure, shortened: as §1

[10] = biological target: UniProt O00487
Procedure, shortened: as §1

Measured: log2 ratio of Biotin-Ahx-Ub-VS probe labelling

Sequence of USP7 (Q93009 whole entry, looked up): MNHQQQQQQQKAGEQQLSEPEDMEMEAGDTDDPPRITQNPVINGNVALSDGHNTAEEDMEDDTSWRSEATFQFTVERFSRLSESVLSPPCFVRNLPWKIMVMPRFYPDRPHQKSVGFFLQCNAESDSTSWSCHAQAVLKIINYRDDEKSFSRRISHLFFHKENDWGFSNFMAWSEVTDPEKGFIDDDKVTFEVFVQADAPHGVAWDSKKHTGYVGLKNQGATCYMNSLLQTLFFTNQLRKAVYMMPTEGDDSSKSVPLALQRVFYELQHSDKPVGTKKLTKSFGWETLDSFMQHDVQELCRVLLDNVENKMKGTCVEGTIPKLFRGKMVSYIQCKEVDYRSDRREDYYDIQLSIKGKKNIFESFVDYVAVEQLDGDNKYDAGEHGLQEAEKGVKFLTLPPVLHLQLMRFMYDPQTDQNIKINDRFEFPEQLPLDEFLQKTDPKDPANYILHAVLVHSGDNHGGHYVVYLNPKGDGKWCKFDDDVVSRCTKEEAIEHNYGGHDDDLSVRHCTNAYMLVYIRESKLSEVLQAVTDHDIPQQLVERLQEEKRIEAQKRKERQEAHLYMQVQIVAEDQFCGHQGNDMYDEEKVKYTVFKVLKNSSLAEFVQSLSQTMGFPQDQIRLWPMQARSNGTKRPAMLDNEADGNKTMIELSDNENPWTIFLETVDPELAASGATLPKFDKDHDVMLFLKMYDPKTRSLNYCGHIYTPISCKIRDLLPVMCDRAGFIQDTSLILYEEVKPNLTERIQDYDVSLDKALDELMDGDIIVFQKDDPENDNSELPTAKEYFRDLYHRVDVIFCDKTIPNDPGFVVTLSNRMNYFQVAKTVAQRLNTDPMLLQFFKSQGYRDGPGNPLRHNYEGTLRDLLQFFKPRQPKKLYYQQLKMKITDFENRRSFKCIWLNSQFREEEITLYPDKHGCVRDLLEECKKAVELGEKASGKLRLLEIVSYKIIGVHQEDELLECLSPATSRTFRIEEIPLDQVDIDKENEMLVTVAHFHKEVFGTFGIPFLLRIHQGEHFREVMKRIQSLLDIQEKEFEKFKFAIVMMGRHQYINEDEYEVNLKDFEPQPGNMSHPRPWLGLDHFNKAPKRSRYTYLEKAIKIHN
Sequence of USP54 (Q70EL1 whole entry): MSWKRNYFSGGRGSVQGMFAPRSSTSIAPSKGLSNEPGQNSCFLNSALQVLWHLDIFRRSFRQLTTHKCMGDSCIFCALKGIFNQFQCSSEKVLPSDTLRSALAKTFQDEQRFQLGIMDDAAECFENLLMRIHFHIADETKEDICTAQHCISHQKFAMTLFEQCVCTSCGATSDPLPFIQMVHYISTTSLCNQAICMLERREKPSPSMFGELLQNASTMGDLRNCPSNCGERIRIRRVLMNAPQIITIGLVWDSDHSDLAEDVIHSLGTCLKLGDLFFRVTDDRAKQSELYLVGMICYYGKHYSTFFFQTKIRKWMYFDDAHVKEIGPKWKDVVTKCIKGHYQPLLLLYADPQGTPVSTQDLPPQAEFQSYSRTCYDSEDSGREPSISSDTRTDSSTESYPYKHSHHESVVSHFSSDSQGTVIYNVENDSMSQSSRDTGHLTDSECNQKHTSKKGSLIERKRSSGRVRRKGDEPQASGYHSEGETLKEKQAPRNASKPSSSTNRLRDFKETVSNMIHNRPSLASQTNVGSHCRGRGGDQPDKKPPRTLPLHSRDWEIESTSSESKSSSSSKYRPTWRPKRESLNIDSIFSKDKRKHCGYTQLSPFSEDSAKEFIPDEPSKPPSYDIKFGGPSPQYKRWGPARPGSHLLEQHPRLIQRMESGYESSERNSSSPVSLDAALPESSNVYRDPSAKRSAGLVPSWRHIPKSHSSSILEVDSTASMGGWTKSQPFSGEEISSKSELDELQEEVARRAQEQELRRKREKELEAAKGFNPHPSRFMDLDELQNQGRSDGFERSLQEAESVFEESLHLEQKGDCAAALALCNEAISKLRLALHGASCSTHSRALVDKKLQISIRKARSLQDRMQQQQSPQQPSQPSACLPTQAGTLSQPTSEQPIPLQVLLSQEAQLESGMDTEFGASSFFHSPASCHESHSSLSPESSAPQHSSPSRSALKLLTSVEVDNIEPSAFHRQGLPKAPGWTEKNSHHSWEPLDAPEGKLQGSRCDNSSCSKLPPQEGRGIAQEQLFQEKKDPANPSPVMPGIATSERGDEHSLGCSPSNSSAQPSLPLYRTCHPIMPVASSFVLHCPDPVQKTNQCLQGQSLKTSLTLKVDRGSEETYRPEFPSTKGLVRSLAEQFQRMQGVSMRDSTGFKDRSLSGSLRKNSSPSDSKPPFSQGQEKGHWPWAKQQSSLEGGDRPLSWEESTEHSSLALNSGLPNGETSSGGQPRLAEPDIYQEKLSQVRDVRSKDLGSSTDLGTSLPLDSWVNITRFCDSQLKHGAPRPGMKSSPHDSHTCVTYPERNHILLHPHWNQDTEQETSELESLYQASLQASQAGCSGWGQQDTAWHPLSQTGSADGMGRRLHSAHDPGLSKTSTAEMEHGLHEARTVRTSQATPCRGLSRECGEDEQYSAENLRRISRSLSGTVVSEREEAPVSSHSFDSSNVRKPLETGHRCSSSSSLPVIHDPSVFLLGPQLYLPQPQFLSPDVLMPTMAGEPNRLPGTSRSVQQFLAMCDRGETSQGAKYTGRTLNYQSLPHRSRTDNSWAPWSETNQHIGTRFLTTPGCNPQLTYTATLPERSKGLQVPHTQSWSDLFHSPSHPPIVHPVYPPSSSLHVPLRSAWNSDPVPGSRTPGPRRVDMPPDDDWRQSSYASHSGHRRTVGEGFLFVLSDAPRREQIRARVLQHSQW
Sequence of UniProt O00487 (O00487 whole entry): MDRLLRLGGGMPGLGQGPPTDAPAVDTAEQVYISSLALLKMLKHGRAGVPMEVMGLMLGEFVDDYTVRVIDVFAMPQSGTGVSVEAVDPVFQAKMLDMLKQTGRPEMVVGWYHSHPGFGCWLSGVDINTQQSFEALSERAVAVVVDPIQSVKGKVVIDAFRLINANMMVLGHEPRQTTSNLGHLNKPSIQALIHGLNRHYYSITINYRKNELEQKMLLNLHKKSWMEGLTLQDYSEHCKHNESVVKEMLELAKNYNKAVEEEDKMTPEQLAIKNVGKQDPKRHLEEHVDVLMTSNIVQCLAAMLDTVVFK
Sequence of USP46 (P62068 whole entry): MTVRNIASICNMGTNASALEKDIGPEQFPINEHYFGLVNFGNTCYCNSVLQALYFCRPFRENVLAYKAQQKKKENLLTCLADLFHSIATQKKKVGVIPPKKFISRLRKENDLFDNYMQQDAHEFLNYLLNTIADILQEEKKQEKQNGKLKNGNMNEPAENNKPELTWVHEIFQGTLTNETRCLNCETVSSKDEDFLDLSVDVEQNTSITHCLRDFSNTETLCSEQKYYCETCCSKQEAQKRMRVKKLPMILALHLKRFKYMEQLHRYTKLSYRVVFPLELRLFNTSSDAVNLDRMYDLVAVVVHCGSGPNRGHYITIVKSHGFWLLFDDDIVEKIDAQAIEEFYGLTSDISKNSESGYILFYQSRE

COCC1C=CCCN1C(=O)CCl (stereo not given)
inactive: [1] -0.485 | [2] 0.0708 | [3] -0.789 | [4] -0.152 | [5] 0.0548 | [6] 0.237 | [7] -0.21 | [8] -0.0182 | [9] -0.16 | [10] -0.0987
